The record followed here is PubChem BioAssay (NCATS).

Records with an inconclusive call do not appear. Values without a mark were called inactive. Activity calls are given as the source filed them. Calls come from the whole dose curve; as a rule, active = well fitted curve in the direction sought with a large enough effect; inconclusive = small, poorly fitted or top-dose-only effect, or another doubt; inactive = no such curve, though single readings can be large; an effect the other way counts as inactive or inconclusive.

Test [1] deals with Rap guanine nucleotide exchange factor 3 (Homo sapiens) (UniProt O95398). The experiment in a line: Confirmatory qHTS for antagonist of cAMP-regulated guanine nucleotide exchange factor 3 (EPAC1) (AID 1645880). Note: nearly all actives have a fitted effect of over 55% in size. Note: potency is the fitted concentration of half-maximal effect. The method in brief:
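Nucleotide exchange uses 100 nM EPAC1, 250 nM RAP1B-BODIPY-GDP and 50 uM GDP, with compounds in a concentration-titration series. After 5 min at room temperature, fluorescence (480 nm ex/540 nm em) is read every 5 min for 30 min. Data are normalized to control ATA and DMSO.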
(In general: qHTS replaces the single test concentration by a dilution series.)

For test [2] the target is unchanged. Kind of test: Confirmatory qHTS for agonist of cAMP-regulated guanine nucleotide exchange factor 3 (EPAC1) (AID 1645881).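 For activation: EPAC1 catalysed release of BODIPY-GDP from Rap1B seen as fluorescence loss; 100% = effect of cAMP agonist control.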 Note: nearly all actives have a fitted effect of over 75% in size. Note: potency is the fitted concentration of half-maximal effect.
For test [3], the target named is Rap guanine nucleotide exchange factor 4 (Homo sapiens) (UniProt Q8WZA2). Kind of test: Confirmatory qHTS for agonist of cAMP-regulated guanine nucleotide exchange factor 4 (EPAC2) (AID 1645884). For activation: % is set by controls: 0 for no effect and ±100 for the full control effect.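 Note: nucleotide exchange releases bodipy-GDP from Rap1 and this lowers its fluorescence; nearly all actives have a fitted effect of over 65% in size.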 Note: potency is the fitted concentration of half-maximal effect.
Rap guanine nucleotide exchange factor 4 (Homo sapiens), sequence (Q8WZA2 whole entry, looked up): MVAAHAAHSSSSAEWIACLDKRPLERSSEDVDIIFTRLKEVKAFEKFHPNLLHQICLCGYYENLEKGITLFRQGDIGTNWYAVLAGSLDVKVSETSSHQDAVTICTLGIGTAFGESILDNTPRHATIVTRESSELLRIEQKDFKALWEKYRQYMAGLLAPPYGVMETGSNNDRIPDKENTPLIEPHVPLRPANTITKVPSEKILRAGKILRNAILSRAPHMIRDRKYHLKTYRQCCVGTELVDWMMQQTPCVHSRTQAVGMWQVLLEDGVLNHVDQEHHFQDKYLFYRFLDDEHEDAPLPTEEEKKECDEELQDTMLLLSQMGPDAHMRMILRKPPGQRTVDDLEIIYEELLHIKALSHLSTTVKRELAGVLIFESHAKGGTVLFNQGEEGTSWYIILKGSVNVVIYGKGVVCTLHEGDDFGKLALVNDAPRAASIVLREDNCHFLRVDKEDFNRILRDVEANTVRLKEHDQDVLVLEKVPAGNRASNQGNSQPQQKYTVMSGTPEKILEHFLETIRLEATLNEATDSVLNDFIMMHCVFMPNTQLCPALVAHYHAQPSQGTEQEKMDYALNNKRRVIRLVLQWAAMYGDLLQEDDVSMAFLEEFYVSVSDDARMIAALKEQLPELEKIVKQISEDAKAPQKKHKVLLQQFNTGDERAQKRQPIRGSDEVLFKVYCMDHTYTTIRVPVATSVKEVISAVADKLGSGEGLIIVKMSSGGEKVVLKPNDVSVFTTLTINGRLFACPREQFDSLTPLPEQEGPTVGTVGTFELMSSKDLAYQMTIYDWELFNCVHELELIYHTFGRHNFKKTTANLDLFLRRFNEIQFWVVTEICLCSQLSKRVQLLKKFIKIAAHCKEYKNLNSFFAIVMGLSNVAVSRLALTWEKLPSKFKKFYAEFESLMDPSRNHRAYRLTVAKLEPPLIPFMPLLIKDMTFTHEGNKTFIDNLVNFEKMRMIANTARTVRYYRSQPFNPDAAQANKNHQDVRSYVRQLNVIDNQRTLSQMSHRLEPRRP
Test [4] has the same target. The experiment in a line: Confirmatory qHTS for antagonist of cAMP-regulated guanine nucleotide exchange factor 4 (EPAC2) (AID 1645885). For activity change, negative = inhibition: % is set by controls: 0 for no effect and ±100 for the full control effect. Note: nearly all actives have a fitted effect of over 25% in size. Note: potency is the fitted concentration of half-maximal effect.
The target of test [5] is Rap guanine nucleotide exchange factor 3 (Homo sapiens) (UniProt O95398). Kind of test: Counterscreen qHTS for antagonist of cAMP-regulated guanine nucleotide exchange factor 3 (EPAC1) (AID 1645888).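 Note: fluorescence loss as bound BODIPY-GDP is released from Rap1B; % of control where 0% means no effect.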 The method in brief: (§1)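 Rap1B–BODIPY-GDP (250 nM) with 50 uM GDP; compounds pin-transferred to 9.74 nM–152 uM final (activator) or from 7.32 nM upwards (inhibitor). Fluorescence Ex/Em 480/540 nm read at 5 and 30 min, then after adding cAMP or buffer, at room temperature.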
Rap guanine nucleotide exchange factor 3 (Homo sapiens), sequence (O95398 whole entry, looked up): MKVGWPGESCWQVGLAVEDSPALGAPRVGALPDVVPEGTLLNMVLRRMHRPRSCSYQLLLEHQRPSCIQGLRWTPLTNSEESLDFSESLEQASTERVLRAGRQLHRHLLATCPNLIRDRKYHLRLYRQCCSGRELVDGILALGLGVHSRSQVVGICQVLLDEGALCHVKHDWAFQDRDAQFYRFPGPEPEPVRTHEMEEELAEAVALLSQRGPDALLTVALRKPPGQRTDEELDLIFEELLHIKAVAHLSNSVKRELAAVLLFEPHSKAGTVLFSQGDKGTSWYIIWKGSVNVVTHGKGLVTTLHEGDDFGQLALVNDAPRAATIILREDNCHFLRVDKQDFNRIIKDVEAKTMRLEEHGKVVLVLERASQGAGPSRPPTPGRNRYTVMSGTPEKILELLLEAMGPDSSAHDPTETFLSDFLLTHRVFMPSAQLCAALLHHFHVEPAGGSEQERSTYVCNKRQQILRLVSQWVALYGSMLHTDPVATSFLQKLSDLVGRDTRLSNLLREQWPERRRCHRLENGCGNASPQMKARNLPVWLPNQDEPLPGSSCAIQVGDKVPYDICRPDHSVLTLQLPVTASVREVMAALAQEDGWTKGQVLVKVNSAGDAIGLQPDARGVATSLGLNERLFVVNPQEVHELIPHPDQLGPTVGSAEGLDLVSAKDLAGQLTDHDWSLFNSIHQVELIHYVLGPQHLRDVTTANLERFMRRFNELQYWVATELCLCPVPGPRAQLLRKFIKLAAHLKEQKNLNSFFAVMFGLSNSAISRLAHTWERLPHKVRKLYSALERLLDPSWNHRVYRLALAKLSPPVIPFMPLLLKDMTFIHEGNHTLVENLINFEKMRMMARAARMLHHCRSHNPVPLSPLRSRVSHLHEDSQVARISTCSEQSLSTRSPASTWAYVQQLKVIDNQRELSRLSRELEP
(In general: The purpose of a counterscreen is to sort out artefacts and off-target activity.)

For test [6] the target is unchanged. Kind of test: Counterscreen qHTS for agonist of cAMP-regulated guanine nucleotide exchange factor 3 (EPAC1) (AID 1645889). For activation: % of control where 0% means no effect. Note: nearly all actives have a fitted effect of over 40% in size. Note: potency is the fitted concentration of half-maximal effect. Put shortly: as §1

On to `CCc1nc2c(OCc3ccc(OC(F)F)cc3)cccn2c1N(C)C(=O)c1ccc(OC)cc1`, for which the Potency entry in test [1], in test [2], in test [3], in test [4], in test [5] and in test [6] was “inactive” each time.

On to `COc1cc(C2c3c(oc4ccccc4c3=O)C(=O)N2c2nc(C)c(C)s2)ccc1O` (stereo unspecified), for which the Potency entry in test [1], in test [2], in test [3], in test [4], in test [5] and in test [6] was “inactive” throughout.

Turning to `COn1c(-c2ccc(Cl)cc2Cl)nc2ncccc21`, the Potency result in test [1], in test [2], in test [3], in test [5] and in test [6] was “inactive” throughout. The Potency in test [4] is 84.9 µM (active).

Take `CCOC(=O)c1ccccc1NC(=S)N1CCC(N2CCCCC2)CC1`: the Potency entry in test [1], in test [2], in test [3], in test [4], in test [5] and in test [6] was “inactive” in each case.

As to `CC(=O)N1CCN(C(=O)COc2ccc(Br)cc2)CC1`, the Potency result in test [1], in test [2], in test [3], in test [4], in test [5] and in test [6] was “inactive” in each case.

With `O=C1CSC2(C(=O)N(Cc3cccc(C(F)(F)F)c3)c3ccccc32)N1c1ccc(F)c(F)c1` (stereo unspecified), the Potency result in test [1], in test [2], in test [3], in test [4], in test [5] and in test [6] was “inactive” in each case.

On to `O=C(O)c1ccc(/C=N/N2CCN(Cc3cccc4ccccc34)CC2)cc1`, for which the Potency entry in test [1], in test [2] and in test [4] was “inactive” each time. Further, the activation is 4.54% [at 17.1 µM, percent relative to cAMP agonist control] in test [3] and 4.41% [at 30.8 µM] in test [6]. The activity change, negative = inhibition in test [5] is -6.71% [at 30.8 µM].

`OCC[n+]1ccc(/C=C/c2c[nH]c3ccccc23)cc1`: the Potency entry in test [1], in test [4] and in test [5] was “inactive” each time. The figures for the Potency in test [2], in test [3] and in test [6] were 56.2 µM (active), 100 µM (active) and 56.2 µM (active), respectively.

As to `Cc1ccc(Cl)cc1NC(=O)C(C)n1nc(-c2ccccc2)ccc1=O` (stereo unspecified), the Potency entry in test [1], in test [2], in test [3], in test [4], in test [5] and in test [6] was “inactive” in each case.

Turning to `O=c1c2ccccc2nc(/C=C/c2cccnc2)n1CCc1ccccc1`, the Potency in test [1] was 23.9 µM (active). Moreover, the Potency entry in test [2], in test [3], in test [4], in test [5] and in test [6] was “inactive” in each case.

With `Cn1cc(C(C[N+](=O)[O-])c2ccccc2)c2ccccc21` (stereo unspecified), the Potency entry in test [1], in test [2] and in test [4] was “inactive” in each case. For the same compound, the activation in test [3] is 0.148% [at 17.1 µM, percent relative to cAMP agonist control]; in test [6], 13.8% [at 30.8 µM]. The activity change, negative = inhibition in test [5] was -4.06% [at 30.8 µM].

In the case of `Cc1nc(N(C)Cc2ccccc2)c2c(C)c(C)sc2n1`, the Potency result in test [1], in test [2] and in test [4] was “inactive” each time. Moreover, the activation is 3.14% [at 17.1 µM, percent relative to cAMP agonist control] in test [3] and 11.8% [at 30.8 µM] in test [6]. For the same compound, the activity change, negative = inhibition in test [5] is -24.2% [at 30.8 µM].

As for `CC1CCN(C(=O)CSc2nnc(CN3CCOCC3)n2-c2ccccc2)CC1`, the Potency result in test [1], in test [2], in test [3], in test [4], in test [5] and in test [6] was “inactive” throughout.

Turning to `CN[C@@H](CO)C(=O)NC[C@H]1O[C@@H](n2cnc3c(N)ncnc32)[C@H](O)[C@@H]1O`, the Potency result in test [1], in test [2], in test [3], in test [4], in test [5] and in test [6] was “inactive” throughout.

For `Cc1ccc(S(=O)(=O)N2[C@@H](c3ccc(Cl)cc3)C(C(=O)O)=CC[C@H]2c2ccc(C(C)C)cc2)cc1`, in test [1], the Potency was 42.6 µM (active). The Potency entry in test [2], in test [3], in test [4], in test [5] and in test [6] was “inactive” throughout.

As to `COc1ccc(NC(=O)CS(=O)(=O)Cc2ccccc2)c([N+](=O)[O-])c1`, the Potency result in test [1], in test [2] and in test [4] was “inactive” in each case. In addition, the activation in test [3] is 7.06% [at 17.1 µM, percent relative to cAMP agonist control]; in test [6], 8.04% [at 30.8 µM]. Moreover, the activity change, negative = inhibition in test [5] was -9.05% [at 30.8 µM].

For `CN(Cc1ccccc1N1CCCC1)C(=O)c1cc2ccccc2o1`, the Potency entry in test [1], in test [2] and in test [4] was “inactive” in each case. The activation was 4.19% [at 17.1 µM, percent relative to cAMP agonist control] in test [3] and 17.8% [at 30.8 µM] in test [6]. Further, the activity change, negative = inhibition in test [5] was -10.5% [at 30.8 µM].

In the case of `CN1CCS/C1=C/C=C1\SC(=S)N(CC(=O)O)C1=O`, the Potency result in test [1] and in test [4] was “inactive” throughout. For the same compound, the Potency was 50.1 µM (active) in test [2] and 14.1 µM (active) in test [6]. In test [3], the activation was 15.2% [at 17.1 µM, percent relative to cAMP agonist control]. The activity change, negative = inhibition in test [5] is 62.8% [at 30.8 µM].

Regarding `COc1ccccc1Cc1nc2ccccc2nc1SCC(=O)Nc1ccccc1C(F)(F)F`, the Potency entry in test [1], in test [2], in test [3], in test [5] and in test [6] was “inactive” in each case. Moreover, in test [4], the outcome is “inactive [at 12.7 µM]”.

Consider `O=C(N[C@@H](Cc1c[nH]c2ccccc12)C(=O)O)OCC1c2ccccc2-c2ccccc21`, for which the Potency entry in test [1], in test [2], in test [3], in test [4], in test [5] and in test [6] was “inactive” each time.

For the compound `COc1ccc(S(=O)(=O)Nc2ccc(OCC(=O)O)cc2)c2ccccc12`, the Potency result in test [1], in test [2], in test [3], in test [5] and in test [6] was “inactive” throughout. Moreover, the Potency in test [4] was 47.8 µM (active).
